Compound activity as filed in PubChem BioAssay.
D1 potentiator: potentiators of human D1 dopamine receptor; P21728; HEK293 TREx D1 cells, calcium flux, dopamine EC20 potentiation; potentiation, % at 10 µM; hit rate 0.036% among 360,000; AID 504651; in the data active means potentiation above about 30%; further: 0% is about no effect
D3 ag: D3 dopamine receptor (human) agonism; D3R DiscoveRx beta-arrestin cells, luminescence, 90 min; max activation, %; hit rate 0.58% among 410,000; AID 652048; in the data active means max activation above about 30%; further: 0% is about no effect
Target sequence (P35462 whole entry, looked up): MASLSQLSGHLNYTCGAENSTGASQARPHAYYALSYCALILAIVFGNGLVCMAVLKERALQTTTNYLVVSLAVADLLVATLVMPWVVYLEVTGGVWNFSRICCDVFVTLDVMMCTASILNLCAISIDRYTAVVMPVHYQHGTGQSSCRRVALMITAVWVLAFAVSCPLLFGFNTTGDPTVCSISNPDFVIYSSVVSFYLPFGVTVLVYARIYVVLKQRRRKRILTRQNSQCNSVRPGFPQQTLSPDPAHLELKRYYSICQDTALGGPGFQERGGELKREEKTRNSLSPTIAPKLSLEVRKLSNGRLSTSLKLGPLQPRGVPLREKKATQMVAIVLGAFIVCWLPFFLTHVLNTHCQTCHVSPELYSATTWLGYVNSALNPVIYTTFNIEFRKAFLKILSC
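Agonist-mode cell screen: cells plated at 1500/well and incubated overnight at 37 °C, then exposed to library compounds for 90 min at 37 °C. Detection reagent was added for 30–60 min at room temperature, and luminescence was read.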
D1 agonist: activates the human D1 dopamine receptor; P21728; HEK293 T-REx D1 cells, calcium flux, agonist mode; activation, % at 2 µM; hit rate 1% among 360,000; AID 504660; in the data active means activation above about 30%; further: 0% is about no effect
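Inducible HEK293 T-REx D1 cells, force-coupled to calcium signalling, were plated at 4000 cells/well with tetracycline and held overnight at 30 C. After no-wash calcium dye loading, compound-evoked calcium rise over 180 s flagged agonists.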
D1 antag: human D1 dopamine receptor antagonism; P21728; HEK293 TREx D1 cells, calcium flux, dopamine EC80; stronger effect = lower value; activity change, negative = inhibition, % at 10 µM; hit rate 3.2% among 360,000; AID 504652; in the data active means activity change below about -30%; further: on the % scale 0 is the no-effect control and ±100 the full control effect
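Using tetracycline-induced force-coupled D1 Hek293 cells and a calcium dye, signals were followed for 180 s after compound, then for 180 s after EC80 dopamine, to detect inhibitors.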
DRD3 antagonist: antagonists of human D3 dopamine receptor. P35462. D3R cells, DiscoveRx beta-arrestin luminescence, antagonist mode; stronger effect = lower value. max response, negative = inhibition, %. hit rate 2.5% among 360,000. AID 652054; in the data active means max response below about -50%; inconclusive means no clear call, values can overlap the other calls; further: on the % scale 0 is the no-effect control and ±100 the full control effect
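Cells plated overnight at 1500 cells/well, then exposed to library compounds with dopamine controls for 90 minutes at 37 degrees C. DiscoveRx reagent added for 30–60 minutes at room temperature; luminescence read, quantitative HTS format.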
An asterisk follows results filed as active; ? = inconclusive; · = no result given; ! = not active in a repeat. Rows were chosen to be rich in hits. Some 6% of all compounds tested hit in one or more screens of this group.

SMILES	D1 potentiator	D3 ag	D1 agonist	D1 antag	DRD3 antagonist
CCN1/C(=C/C=C/c2oc3ccc(-c4ccccc4)cc3[n+]2CC)Oc2ccc(-c3ccccc3)cc21	-8.2	6.6	547.2*	-84.2*	-5.0
Cc1c(NC(=O)c2cc3c(s2)-c2ccccc2OC3)cccc1[N+](=O)[O-]	-8.0	-11.3	2.8	-39.7*	9.4
COc1ccc(N(C)C(=O)CCC(=O)Nc2ccc3nc(N4CCOCC4)cc(C)c3c2)c(OC)c1	-6.7	35.0*	3.6	-3.6	-6.3
CCOC(=O)c1c(C)[nH]c(CCC(=O)Nc2cc(Cl)ccc2OC)c1C	-4.0	3.3	-0.3	-6.6	·
CC(=O)c1ccc(-c2cccc(-c3cc(=O)oc4ccc(C(C)(C)C)cc34)c2)cc1	·	39.4*	·	·	37.1
CCn1ccc2c(OCC(=O)Nc3ccc(OC)cc3OC)cccc2c1=O	-1.1	9.4	-2.2	·	·
COc1ccc(CNC(=O)c2ccc3c(c2)nc2n3CCC(C)C2)c(OC)c1 (stereo not drawn)	-1.9	-10.9	1.9	-9.0	·
COc1ccc(N(CC(=O)NCc2ccccc2Cl)S(=O)(=O)c2c(C)nn(C)c2C)cc1	-0.1	-1.9	-0.6	-4.3	·
CCCN(CCC)C(=O)Cn1c(=O)n(CCCCC(=O)NC2CCCC2)c(=O)c2ccccc21	-1.9	5.5	4.5	-5.0	-18.8
Cc1[nH]c2ccc(F)cc2c1CCN(Cc1ccco1)C(=S)NC(C)(C)C	-3.3	-22.3	17.2	-43.0*	-13.3
C/C(=N\NC(=O)c1ccc(Cl)c(Cl)c1)c1ccccn1	-1.8	-11.9	4.3	-38.0*	?
Cc1c(C(=O)Nc2ccc(S(=O)(=O)N(C)C3CCN(C)CC3)cc2)oc2c(Cl)cccc12	-1.9	-11.1	58.8*	-59.7*	-66.2*
Cc1cccc(-c2nc(S(=O)(=O)c3ccccc3)c(N3CCN(c4ccccc4)CC3)o2)c1	-1.4	-16.9	2.5	-21.0	·
Cc1ccc(CN2CCN(CC(=O)NC(C)c3ccc4c(c3)OCCO4)C2=O)cc1 (stereo not drawn)	·	-1.4	44.4*	-11.1	-17.3
Cc1cccc(N2CCN(Cc3nnc(-c4ccc5c(c4)OCO5)o3)CC2)c1C	-1.6	-2.5	-0.6	1.9	·
Cc1cc(C(=O)COC(=O)C2=NNC(=O)CC2)c(C)n1-c1ccc(OC(F)F)cc1	-3.4	-4.8	11.2	-34.6*	17.1
OCCOCCN1CCN(C(c2ccccc2)c2ccc(Cl)cc2)CC1 (stereo not drawn)	-3.2	-85.6	9.5	11.0	-89.0*
COc1cc(NS(=O)(=O)c2cnc(N)nc2)cc(OC)c1	-2.2	10.1	1.1	10.7	·
Cc1ccc2c(c1)c(=O)c(C(=O)c1ccccc1)cn2Cc1ccccc1F	5.4	-8.7	2.1	23.0	·
Cc1cc(OCC(=O)Nc2ccncc2)cc(C)c1Br	-8.9	6.4	21.4	-28.1	0.0
Cc1ccc(-c2csc3nc[nH]c(=S)c23)cc1	-1.1	0.4	2.4	-7.6	-20.7
Cc1ccc2nc(SCC(=O)NCc3ccc(F)cc3)[nH]c2c1	-8.8	5.9	50.6*	-45.1*	39.4
Cc1ccccc1NC(=O)c1c(NC(=O)c2ccccc2)sc2c1CCC2	-2.6	-6.8	-0.5	11.4	·
CCCN(CCC)CC(O)Cn1cc(/C=C/C(=O)c2ccc(OC)cc2)c2ccccc21 (stereo not drawn)	6.8	-17.1	128.5*	-41.1*	·
COc1ccccc1/C=C/CN1CCCC(CO)(CCc2ccccc2)C1 (stereo not drawn)	-0.1	-23.3	1.5	-17.9	-95.6*
SMILES	D1 potentiator	D3 ag	D1 agonist	D1 antag	DRD3 antagonist
Cc1nc2ccccc2n1CC(O)COC1CCCCC1 (stereo not drawn)	-10.8	-0.3	5.4	-71.8*	-28.3
CCCCOc1ccc(S(=O)(=O)Nc2cccc(-c3ccc(N4CCOCC4)nn3)c2)cc1	-1.1	5.8	-0.4	-20.1	·
CCCOc1ccc(C(=O)N2CCCc3ccccc32)cc1	-1.6	-2.0	5.3	-45.0*	-11.8
CCOc1cc(NS(=O)(=O)c2ccccc2)c(OCC)cc1NC(=O)c1ccco1	-3.2	0.0	5.1	4.7	-51.3*
O=C(Nc1ccc(C2=CN(Cc3ccccc3)CCC2=O)cc1)OCc1ccccc1	·	51.7*	·	·	31.1
CC(C)(C)OC(=O)NCCCC[C@H](NC(=O)c1nc[nH]c1C(=O)N1CCc2ccccc2C1)C(=O)OC(C)(C)C	-3.0	-0.4	2.0	5.7	17.4
O=C1C=C(c2cccc(OCc3ccccc3)c2)C[C@@H](c2ccc3c(c2)OCO3)C1	4.0	34.8*	4.6	·	-10.7
CCn1c(SCC(=O)Nc2ccccc2-c2ccccc2)nnc1-c1ccoc1C	-1.5	-9.2	0.0	-10.8	2.3
CCOc1cc(C(=O)Nc2ccc([N+](=O)[O-])cn2)cc(OCC)c1OCC	-5.0	-44.8	4.2	-50.9*	-23.8
O=C(Nc1cccc(Cl)c1)c1c(NC(=O)C(F)(F)F)sc2c1CCCC2	-2.8	1.7	16.3	-34.6*	·
COc1ccc(C2CC(=O)N(Cc3ccccc3)c3c2c(C)nn3-c2nc(C)cc(C)n2)c(OC)c1 (stereo not drawn)	0.6	-9.0	-1.9	-1.7	·
O=C(COc1ccc(Cl)cc1)NCc1ccccc1	-3.1	3.9	1.1	-12.4	8.9
Cc1cc(CNC(=O)CC2C(=O)NCCN2CC(C)(C)C)nn1C (stereo not drawn)	7.6	-0.1	-0.6	-38.9*	7.7
CCN(CC)CCNC(=O)c1ccc2c(=O)n(C3CCCC3)c(=S)[nH]c2c1	-16.4	-23.7	30.5*	-40.4*	-18.8
COc1cccc(OCc2nc3ccccc3n2Cc2ccccc2C)c1	0.5	3.9	39.9*	-11.0	·
CC(C)(C)NCC(O)Cn1cc(C=O)c2ccccc21 (stereo not drawn)	4.5	1.1	2.4	12.7	-24.4
CC1=C(OC(=O)c2ccc(Br)cc2)C(C)(C)C(c2ccccc2)OC1=O (stereo not drawn)	0.0	0.8	1.1	10.7	-18.7
COc1ccccc1N1CCN(CCCN=C2CC(=O)N(C)C(=O)N2C)CC1	·	-61.9	·	·	-55.7*
CCOc1ccc(NC(=O)Cn2c3ncccc3c(=O)n2-c2ccc(CC)cc2)cc1	-3.4	3.5	4.1	-4.2	·
CC(C)OCCCn1c(=O)c2ccccc2n2c(-c3cc(Cl)ccc3O)nnc12	-0.3	4.9	6.9	-5.1	·
CC(=O)Nc1cc(C(=O)NCc2ccc(F)cc2)ccc1Sc1ccc(C)cc1	-0.8	9.2	-3.1	-39.3*	·
CCc1nc2c(OCCC3CCCCC3)cccn2c1N(C)C(=O)CC(C)C	·	-14.9	·	·	-26.2
CCC(=O)c1ccc(OCC(O)CNCCc2ccc(Cl)cc2)cc1 (stereo not drawn)	-6.2	-4.6	61.9*	-14.9	-20.4
C/C=C(/C)C(=O)OC1CC(C)(C)C[C@H]2C3=CC[C@@H]4[C@@]5(C)CCC(O[C@@H]6O[C@@H](C(=O)O)[C@@H](O)C(O[C@@H]7OC[C@H](O)[C@@H](O)[C@@H]7O[C@@H]7OC(CO)C(O)[C@@H](O)[C@@H]7O)C6O[C@@H]6OC(CO)C(O)C(O)C6O)[C@@](C)(CO)[C@@H]5CC[C@]4(C)[C@]3(C)CC(O)[C@@]12CO (stereo partly drawn)	·	22.5	·	·	-22.9
O=C1OCCC1Sc1nnnn1-c1ccccc1 (stereo not drawn)	-1.4	-9.2	2.1	-4.5	4.6
CCc1ccc(NC(=O)CCCc2nc(-c3ccco3)no2)cc1	1.1	-4.4	-1.4	-1.6	·
